Measurements taken from PubChem BioAssay (NCATS).
Records with an inconclusive call do not appear. Activity calls are given as the source filed them. The call rests on the fitted dose curve; in most records, active means well fitted inhibition curve with a large enough effect; inconclusive means small, poorly fitted or top-dose-only effect; inactive means flat fitted curve, though single readings scatter.

The molecules below were run against Calcium and integrin-binding protein 1 (Homo sapiens) (UniProt Q99828) (assay: Primary qHTS for Identification of Calcium Integrin Binding Protein 1 (CIB1) Competitor (AID 1508620; further: top concentration of the series differs between compounds)). Details: CIB1-GST / FITC-alphaIIb peptide fluorescence polarization; series mostly up to 114 µM; activity change, negative = inhibition: at the top concentration.
Chain of Calcium and integrin-binding protein 1 (Homo sapiens) (Q99828 whole entry, looked up): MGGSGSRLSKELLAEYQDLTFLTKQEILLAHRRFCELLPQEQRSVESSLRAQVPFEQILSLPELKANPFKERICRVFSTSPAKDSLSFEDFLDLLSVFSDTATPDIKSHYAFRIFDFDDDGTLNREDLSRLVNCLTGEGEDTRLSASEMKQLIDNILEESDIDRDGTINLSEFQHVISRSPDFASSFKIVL
Method in brief: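 Fluorescence polarization competition: GST-tagged CIB1 (1 uM final) preincubated with compound 15 min at room temperature, then FITC-labelled alphaIIb peptide (100 nM final) added. After 15 min at room temperature, polarization read at Ex 480/Em 540.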
On the % scale 0 is the no-effect control and ±100 the full control effect.

SMILES	activity change, negative = inhibition	Potency
Cc1ccc(-c2no[n+]([O-])c2C#N)cc1	-1.59% (inactive)	
CNc1oc(-c2ccc3c(c2)OCCO3)nc1C#N	1.76% (inactive)	
O=C1CCCC2=C1C(c1[nH]ncc1Cl)NC(=NCCc1ccc(O)cc1)N2 (centres undefined)	-1.63% (inactive)	
Cc1ccc(CNc2ccc(N3CCNCC3=O)cc2)cc1	2.31% (inactive)	
COc1cccc(C2c3c(ncn(-c4ccc5c(c4)OCO5)c3=N)Oc3ccc4ccccc4c32)c1 (centres undefined)	-0.936% (inactive)	
CCOC(=O)c1cccc(-n2cnc(/C=C3\NC(=O)N(CC(=O)OC(C)(C)C)C3=O)c2)c1	2.05% (inactive)	
Cn1c2cc(CO)sc2c2cnn(Cc3ccccc3F)c(=O)c21	-2.78% (inactive)	
O=C(OCC#CCSc1nnc(-c2cccc3ccccc23)o1)c1ccncc1	0.615% (inactive)	
Cc1cc(C)nc(NC(=S)N2CCN(c3noc4ccccc34)CC2)c1	-3.73% (inactive)	
O=C(OCC#CCSc1nnc(-c2cccc3ncccc23)o1)c1ccc(F)cc1	4.08% (inactive)	
CC(C)(C)c1ccc(C(=O)Nc2ccc(-c3nc4ccccc4[nH]3)cc2)cc1	1.05% (inactive)	
Cc1ccc(C)n1-c1cccc(-c2nn[nH]n2)c1	29.6% (inactive)	
O=S1(=O)N=C(Oc2cccc(-c3ccccc3)c2)c2ccccc21	2.12% (inactive)	
CCCCN1C(=O)c2ccccc2NC1c1ccc(OC)c(COc2ccc(NC(C)=O)cc2)c1 (centres undefined)	1.41% (inactive)	
Cc1nnc(-c2cnn(C)c2N)n1CCc1ccccc1	-3.52% (inactive)	
O=C1CCc2cc([S+](=O)([O-])Nc3ccc(N[S+](=O)([O-])c4ccc5c(c4)CCC(=O)N5)cc3)ccc2N1	5.37% (inactive)	
COc1ccc(CSc2nc3ncc(Br)cc3[nH]2)cc1F	1.74% (inactive)	
Cc1ccc(N2CCC(CNc3nc(-c4ccccc4C(C)C)ncc3F)CC2)cn1	3.46% (inactive)	
Cc1cc(C)nc(NC(=S)N2CCN(c3cnccn3)CC2)c1		inactive
Nc1cccc([S+](=O)([O-])N2CCCN([S+](=O)([O-])c3cccc(N)c3)CC2)c1	-17.1% (inactive)	

SMILES	activity change, negative = inhibition	Potency
Cc1nc(CNc2ncnc3ccc(-c4oc(-c5ccccc5)nc4C)cc23)cs1	-2.42% (inactive)	
O=C1CCCC2=C1C(c1c(Cl)cccc1Cl)N=C(Nc1nc3ccccc3o1)N2 (centres undefined)	-1.51% (inactive)	
O=C(Nc1ccc(-c2cccnc2)nc1)c1cccs1	4.93% (inactive)	
CC(=O)c1cccc(NC(=O)Nc2nnc(-c3ccncc3)s2)c1	-1.61% (inactive)	
COc1ccc(C2Nc3ccccc3C(=O)N2Cc2ccc(C(F)(F)F)cc2)cc1COc1ccc(NC(C)=O)cc1 (centres undefined)	1.78% (inactive)	
NC(=O)N1CCN(c2nc(-c3ccc(Br)cc3)cs2)CC1	1.8% (inactive)	
Oc1ccc(COCc2ccccc2)c2cccnc12	-5.27% (inactive)	
COc1cccc(CNc2ccc(S(=O)(=O)Nc3nc(C)cs3)cc2)c1O	-8.75% (inactive)	
Cc1cn([C@H]2C[C@H](N[S+](=O)([O-])Cc3cccc(Cl)c3)[C@@H](CO)O2)c(=O)[nH]c1=O	-0.58% (inactive)	
Oc1ccc(/C=C/c2c(F)cccc2F)c2cccnc12	-9.9% (inactive)	
COc1ccc(C2Oc3ccccc3C(=O)N2Cc2ccccc2)cc1COc1ccc(NC(C)=O)cc1 (centres undefined)	-4.94% (inactive)	
CCOc1ccc(NC(=O)NCC2CCCN2c2ccc(OC)cc2)cc1 (centres undefined)		inactive
Cc1cc(C)n2ncc(C(=O)Nc3ccc(C(F)(F)F)cc3)c2n1	1.99% (inactive)	
O=C(CNC(=O)c1ccccc1)N[C@@H](C(=O)Nc1cc(C(F)(F)F)ccc1Cl)c1ccccc1		inactive
O=S(=O)(NC1CCN(S(=O)(=O)c2c(F)cccc2F)C1)c1ccc2c(c1)OCCO2 (centres undefined)	-2.43% (inactive)	
O=C1CCCC2=C1C(c1[nH]ncc1Cl)N=C(Nc1nc3cc(Cl)ccc3o1)N2 (centres undefined)	-5.19% (inactive)	
COc1ccc(-c2nnc(NC(=O)Nc3ccc4ccccc4c3)s2)cc1OC	8.68% (inactive)	
O=[S+]([O-])(Nc1cnc2ccccc2c1)c1ccc(NCc2ccc(Cl)cc2O)cc1	-4.96% (inactive)	
COc1cccc(C2c3c(ncn(-c4ccc(Br)cc4)c3=N)Oc3ccc4ccccc4c32)c1 (centres undefined)	-9.4% (inactive)	
